The campaign covered roughly 1,500 compounds. About 890 (59%) were called active.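 Rule for the calls: active = inhibition of the choline-evoked signal at any tested dose together with a fitted dose-response curve; inactive = no inhibition at any dose or no curve.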 So high a share suggests a set chosen from earlier hits. Not all results are given here. Potency and affinity values are given separately.
What follows are compounds tested against High affinity choline transporter 1 (Homo sapiens) (UniProt Q9GZV3) (assay: human choline transporter blockers, potency – cell-based, 5-point CRC, membrane potential dye, dose response (AID 504840)). Conditions: HEK293-CHT, choline-induced depolarization, CHT with LV-to-AA double alanine mutation; series mostly up to 37 µM.
Sequence of High affinity choline transporter 1 (Homo sapiens) (Q9GZV3 whole entry, looked up): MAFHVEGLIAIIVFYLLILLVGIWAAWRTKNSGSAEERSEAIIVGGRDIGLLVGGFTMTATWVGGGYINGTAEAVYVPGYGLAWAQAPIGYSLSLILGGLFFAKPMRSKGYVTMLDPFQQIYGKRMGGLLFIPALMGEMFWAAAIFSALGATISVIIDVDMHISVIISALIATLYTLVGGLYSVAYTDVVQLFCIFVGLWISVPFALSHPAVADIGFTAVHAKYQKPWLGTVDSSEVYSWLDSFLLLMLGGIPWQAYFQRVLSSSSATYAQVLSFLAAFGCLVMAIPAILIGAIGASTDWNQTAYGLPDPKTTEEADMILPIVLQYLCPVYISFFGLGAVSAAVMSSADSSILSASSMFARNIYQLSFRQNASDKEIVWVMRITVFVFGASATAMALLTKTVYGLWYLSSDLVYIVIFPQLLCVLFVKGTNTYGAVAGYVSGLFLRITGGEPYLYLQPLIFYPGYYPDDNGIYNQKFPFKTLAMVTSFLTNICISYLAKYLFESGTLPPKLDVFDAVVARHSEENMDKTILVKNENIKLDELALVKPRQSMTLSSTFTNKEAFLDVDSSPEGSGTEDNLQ

outcome, inactive:
Cc1nn(CC2CC2)c(=O)n1-c1ccc(Oc2ccccc2)cc1, N#Cc1c(Cl)cccc1N1CCCC1, CC(C)NCC(O)c1ccc(O)c(O)c1 (stereo not drawn), C[C@@H](NCCc1ccc(O)cc1)[C@@H](O)c1ccc(O)cc1, CCc1ccccc1NC(=O)C1CC(c2ccc(OC)cc2)=NO1 (stereo not drawn), N#CCCn1cc(/C=C2\NC(=S)N(c3ccccc3)C2=O)c(-c2ccc(F)cc2)n1, Cc1ccc(C(=O)N/C(=C\c2cccs2)c2nc3ccccc3[nH]2)cc1, CSc1ccc(C(=O)C2CCCN(C(=O)c3ccsc3)C2)cc1 (stereo not drawn), COc1ccc(C(=O)N2CCCC(O)C2)cc1OC1CCN(C(C)C)CC1 (stereo not drawn), CC(C)(C)CC(=O)NCCc1csc(-c2ccccc2)n1, N#C/C(=N\Nc1cccc(C(F)(F)F)c1)C(=O)c1ccsc1, CC[N+]1(CC)CC2=Cc3c(ccc4ccccc34)C(C)C2C1 (stereo not drawn), CC(=O)N(C)c1ccc(NC(=O)C(Sc2ccccc2)c2ccccc2)cc1 (stereo not drawn), CC(C)(C)C(=O)/C(C#N)=C/c1ccc(O)cc1, Cc1ccc(S(=O)(=O)Oc2ccccc2/C=C2\SC(=O)NC2=O)cc1, Cc1ccc(S(=O)(=O)Oc2ccccc2/C=C2/SC(=O)NC2=O)cc1, CCCC1=NN2C(=N)/C(=C\c3ccc(SCc4ccco4)o3)C(=O)N=C2S1, Cc1ccc(S(=O)(=O)Oc2cccc(/C=N/n3cnnc3)c2)cc1, CS(=O)(=O)C1=NN2C(=N)/C(=C\c3ccc(OC(=O)c4ccco4)cc3)C(=O)N=C2S1, CC(C)CS(=O)(=O)C1=NSC2=NC(=O)/C(=C\c3ccc(OC(=O)c4ccco4)cc3)C(=N)N21, CCOc1ccc(Br)cc1S(=O)(=O)N1CCCC1, COc1ccc(/C=C/C(=O)NC2CCCCCCC2)cc1S(=O)(=O)N1CCOCC1, Cc1ccccc1NC(=O)c1ccc(C)c(S(=O)(=O)N2CCN(C)CC2)c1, Oc1ccc(/C=N/n2c(-c3ccccc3)n[nH]c2=S)cc1Br, CN(c1ccc(O)cc1)c1nc(-c2cccs2)cs1, COc1ccc(C(=O)NCc2ccon2)cc1OC1CCN(C(C)C)CC1, COc1cc(CNCCc2ccccc2)cc(Br)c1OCC(=O)Nc1ccccc1C, Cn1c(SCc2nc3ccccc3s2)nnc1-c1cccs1, CC(=O)Nc1ccc(S(=O)(=O)Nc2nc3ccccc3nc2Nc2ccc(N)cc2)cc1, COc1ccc(-c2nnc(CSc3nc4ccccc4c(=O)n3CC3CCCO3)o2)cc1OC (stereo not drawn), CC(C)(C)NS(=O)(=O)c1ccc(N2C(=O)c3ccccc3C2=O)cc1, Cc1noc(C)c1C(=O)Nc1sc(C)c(-c2ccccc2)c1C#N, O=C(OCc1nc2ccsc2c(=O)[nH]1)c1cc(Br)c(Br)s1, O=c1c(-c2ccccc2)c[nH]n1-c1cccc([N+](=O)[O-])c1, Cc1[nH]n(-c2ccccc2)c(=O)c1C(c1cccc([N+](=O)[O-])c1O)c1c(C)[nH]n(-c2ccccc2)c1=O, Cc1cccnc1NC(=O)c1cccc(S(=O)(=O)N2CCN(c3ccc(F)cc3)CC2)c1, O=C(C1CCN(S(=O)(=O)c2ccc(Br)s2)CC1)N1CCN(c2ccccc2)CC1, COc1cc(-c2nnc(SC/C=C/c3ccccc3)n2N)cc(OC)c1OC, CCOC(=O)c1sc(=S)n(CC)c1NC(=O)C1CC1, O=c1cc(CNc2ccc(Br)cc2)nc2sccn12, CCCN1Cc2cccc(C(=O)NCc3ccccc3OC)c2C1=O, Cc1cc(O)ccc1C1(c2ccc(O)cc2C)OC(=O)c2ccccc21, CCCCCCCCC[n+]1cccc2c3ccccc3ccc21, Cn1ncc2c(N3CCC(Cc4ccccc4)CC3)ncnc21, Cc1c(C)n(CCc2ccccc2)c2ncnc(NN)c12, O=C(NC1CC1)C1=C[C@H](c2ccc(Br)cc2)C[C@H](OCc2ccc(CO)cc2)O1, Cn1nc(C(F)(F)F)c(-c2ccccc2)c1NC(=O)c1ccco1, O=C(Nc1ccccc1Cl)C1CCCN(c2ncnc3c2nc2n3CCCCC2)C1 (stereo not drawn), O=C(Nc1ccc(Cl)cn1)C1CCCN(c2ncnc3c2nc2n3CCCCC2)C1 (stereo not drawn), O=C(N/N=C/c1cccc(Oc2ccccc2)c1)c1cccc(O)c1, O=c1cc(CN2CCN(c3ccccc3O)CC2)nc2sccn12, O=c1cc(CSc2nc3cc(Cl)ccc3o2)nc2sccn12, O=C(Cn1nc(C(F)(F)F)c2c1CCCC2)NC1CCCC1, O=C(Cn1nc(C(F)(F)F)cc1C1CC1)NCc1ccccc1F, Clc1cccc(CNCCNCc2cccc(Cl)c2)c1, O=C(CSc1nnc(Cc2ccsc2)o1)c1ccccc1, CC(C)(C)OC(=O)NCCc1nnc(SCc2ccc(Cl)cc2)o1, CCOC(=O)c1[nH]c(C=O)c(C(=O)OCC)c1C, C=CCn1c(CSc2nc3ccccc3s2)nnc1SCC(=O)NCc1ccccc1, O=C(CSc1nccn1-c1ccc(F)cc1)NCc1ccc(F)cc1, Cc1nc2cc(C(=O)N3c4ccccc4CC3C)ccc2s1 (stereo not drawn), CCN1CCN(C(=O)CCc2nc3ccccc3n2-c2ccccc2)CC1, COc1ccc(-c2cc(C(=O)NCCCN3CCOCC3)c3cc(C(C)C)ccc3n2)cc1, CC(=O)c1cccc(OCC(=O)c2cc(C)n(-c3cc(C)on3)c2C)c1, N#C/C(=C\c1ccc(O)c(Br)c1)C(=O)NCc1ccccc1, COc1ccccc1NS(=O)(=O)c1ccc(O)c(C(=O)OCC(=O)c2ccc(Cl)cc2Cl)c1, Cc1c(Cl)cccc1NCC(=O)NN=C1CCCC1, Cc1nc(SC2CC(=O)N(c3cc(Cl)cc(Cl)c3)C2=O)nc2c1CCCC2 (stereo not drawn), COc1ccc(OC)c(Cc2nnc(CCC(=O)N3CCN(C4CCCC4)CC3)o2)c1, CC(C)(C)c1cc(C(=O)N/N=C/c2ccc(F)cc2)n(-c2ccccc2)n1, Cc1cc(/C=N/NC(=O)C(=O)NCc2ccccn2)c(C)n1-c1ccccc1, Cc1ccc(S(=O)(=O)N/N=C/c2cc(Br)ccc2O)cc1, CCOC(=O)c1cc2c(s1)-c1c(C)cccc1OC2, COc1ccc(C(=O)NC(=S)NNC(=O)c2ccc(C)cc2)cc1, Cc1ccccc1NC(=S)NNC(=O)c1ccncc1, Cc1ccc(C)c(NC(=O)c2cccc(Oc3ccc([N+](=O)[O-])cc3Cl)c2)c1, O=C(Nc1ccc(F)cc1)N1CCN(CCc2ccccc2)CC1, Cc1ccc(C#CC[N+]2(C)CCCCC2)cc1, C#CC[N+]1(CC#Cc2ccc(C)cc2)CCCCC1, Cc1cn([C@H](C(=O)NCCCCCCCCCCC(=O)N2CCN(C(=O)OC(C)(C)C)CC2)[C@@H](C)O)nn1, O=C(CNC(=O)c1ccc(Cl)cc1Cl)OCC(=O)c1ccc2c(c1)OCCO2, CN(/N=C/c1cc(Cl)cc(Cl)c1O)C(=S)NC(C)(C)C, COc1cc(CCCN2C(=O)C(=O)NC[C@H]2Cc2cccc3ccccc23)cc(OC)c1OC, CC(NC(=O)Cc1ccc(S(=O)(=O)N2CCOCC2)s1)c1ccc(Cl)c(Cl)c1 (stereo not drawn), CCOC(=O)c1ccc(NC(=O)c2ccc(C)c(S(=O)(=O)N3CCOCC3)c2)cc1, O=S(=O)(Nc1nc2ccccc2s1)c1ccc(Cl)s1, Cc1ccc(F)cc1NC(=O)c1ccc(NS(=O)(=O)c2ccc(Br)s2)cc1, O=C(Nc1ccccc1)c1nnn(Cc2ccccc2)c1NC(=O)C(F)(F)F, O=C(O)CSc1cc(C(=O)c2ccccc2O)cn2c(=O)c3c(-c4ccccc4)csc3nc12, Cc1ccc(-c2csc3nc(SCC(=O)Nc4ccc(Cl)c(C(=O)O)c4)[nH]c(=O)c23)cc1, O=S(=O)(Nc1nc2ccccc2nc1NCC1CCCO1)c1cc(Cl)ccc1Cl (stereo not drawn), CCCc1cc(NCCN(C)C)n2c(nc3ccccc32)c1C#N, NC(=O)c1c(NC(=O)CN2C(=O)NC(Cc3ccccc3)C2=O)sc2c1CCC2 (stereo not drawn), O=C(Nc1sc2c(c1C(=O)O)CCCC2)c1ccc(Cl)cc1, O=C(NC1CCCC1)C(c1cccnc1)N(CCc1ccccc1)C(=O)c1ccco1 (stereo not drawn), CC1CCC(NC(=O)c2ccc(NC3=NC4CS(=O)(=O)CC4S3)cc2)CC1 (stereo not drawn), CC1CCC(NC(=O)Cn2c3c(c(-c4ccccc4Cl)cc2=O)CCC3)CC1 (stereo not drawn), NC(N)=Nc1nc(CCN2C(=O)c3ccccc3C2=O)cs1, CCN(CC)S(=O)(=O)c1cc(C(=O)N2CCc3ccccc32)ccc1Cl, CC(C)n1c(O)c(N=NC(=O)CNC(=O)Cc2ccc(Cl)cc2)c2ccccc21, CCCCn1nc2cc(C(=O)NC3CCc4ccccc43)ccc2c1OCC (stereo not drawn), Cc1ccc(NC(=O)CN(C)C(=O)COC(=O)CNS(=O)(=O)c2ccc(Br)cc2Cl)cc1, CC(Oc1ccc(Cl)cc1Cl)C(=O)Nc1ccc(S(=O)(=O)Nc2cnc3ccccc3n2)cc1 (stereo not drawn), O=C(Nc1ccc(S(=O)(=O)Nc2nccs2)cc1)c1c(F)c(F)c(F)c(F)c1F, O=C1C[C@H]2[C@H](CO)[C@@H](OC(=O)c3ccc(-c4ccccc4)cc3)C[C@H]2O1, CC1(C)C(C=C(Cl)Cl)C1C(=O)Nc1ccc(S(=O)(=O)Nc2ncccn2)cc1 (stereo not drawn), O=C(Nc1ccc(S(=O)(=O)Nc2cnc3ccccc3n2)cc1)c1ccc(Cl)c([N+](=O)[O-])c1, CCC(Oc1ccccc1C)C(=O)Nc1ccc(S(=O)(=O)Nc2cc(C)on2)cc1 (stereo not drawn)

Reference: PubChem BioAssay AID504840 (Johns Hopkins Ion Channel Center, 2011)
